In PubChem BioAssay AID463165 (Johns Hopkins Ion Channel Center, 2010):
The campaign covered roughly 310,000 compounds. About 1,400 (0.45%) were called active. The sample holds actives, similar compounds and a random draw of the others, so the mix is not that of the screen.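 The calls were made as follows: active = B-score, a plate-corrected calcium signal, over three deviations above library mean, with baseline fluorescence within five deviations of library mean; inactive = the rest.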

Target: Regulator of G-protein signaling 4 (Homo sapiens) (UniProt P49798)
Sequence (P49798 whole entry, looked up): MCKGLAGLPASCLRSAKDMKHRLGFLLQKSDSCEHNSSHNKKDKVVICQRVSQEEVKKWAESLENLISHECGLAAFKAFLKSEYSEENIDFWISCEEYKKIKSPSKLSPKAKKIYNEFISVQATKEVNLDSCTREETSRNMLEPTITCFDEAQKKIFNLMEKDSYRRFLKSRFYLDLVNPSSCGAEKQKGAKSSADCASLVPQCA
Assay: RGS4 inhibitors, primary screen, cell-based, HEK293 M3R inducible RGS4, calcium flux (AID 463165);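 also: RGS4 expression induced by doxycycline in cells with stable M3 receptor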;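 as to B-score: B-score is computed from the integrated fluorescence ratio over baseline after carbachol; higher B-score means a larger calcium signal and so more RGS4 inhibition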
Details: Fluo-4 calcium flux, at 10 µM, triggered by carbachol at its EC20; active compounds read high

Structure (SMILES)	B-score
CCOc1ccc(NC(=O)C/C(C)=N/NC(=O)Cc2cccs2)cc1	7.41 (active)
CN(C)c1ccc(/C=C/C(=O)c2ccc(O)cc2)cc1[N+](=O)[O-]	inactive
CC(=O)NCC(O)c1ccc([N+](=O)[O-])cc1 (centres undefined)	inactive
C[C@H](NC(=O)c1nc[nH]c1C(=O)NCC(=O)OC(C)(C)C)C(=O)OCc1ccccc1	inactive
COCCn1c(SCC(=O)c2[nH]c(C)c(C(C)=O)c2C)nc2ccccc2c1=O	inactive
CCOC(=O)CSc1nc(C)c(Oc2ccc(Cl)cc2Cl)c(=O)[nH]1	inactive
CC(C)=CCCC1(C)C=Cc2c(ccc3c2[nH]c2cc(O)c(C)cc23)O1 (centres undefined)	inactive
CC1=NOC(=O)/C1=C\c1ccccc1	inactive
O=C1NC(c2cccc(Cl)c2)Nc2ccccc21 (centres undefined)	inactive
COc1ccc(C2C(C#N)=C(/N=C/N3CCOCC3)OC3=C2C(=O)CC(C)(C)C3)cc1OC (centres undefined)	inactive
CCOC(=O)c1ccc(NC(=O)c2cccnc2)cc1	inactive
O=C(OCc1cc(Cl)ccc1OC(F)F)c1cccnc1	inactive
COC(=O)/C=C(\Oc1ccccc1)C1(O)CCCCC1	inactive
Nc1ccccc1SC(C[N+](=O)[O-])c1ccccc1 (centres undefined)	7 (active)
COc1cc(/C=C2/C(=O)NN(c3cccc(Cl)c3)C2=O)cc(Br)c1O	5.61 (active)
CC1CCCCC1NC(=O)c1cc(=O)[nH]c2ccccc12 (centres undefined)	inactive
Cc1ccccc1CN1CCC(C(=O)Nc2ccc(Oc3cccnc3)cc2)CC1	inactive
CCC(c1nnnn1Cc1ccco1)N(CCc1ccccc1)Cc1cc2cccc(C)c2[nH]c1=O (centres undefined)	inactive
O=C1N/C(=N\N=C\c2ccco2)SC1Cc1ccc(F)cc1 (centres undefined)	inactive
O=C(O)c1ccc2c(=O)n3c(nc2c1)/C(=C/c1ccc(OC(F)F)cc1OC(F)F)CC3	inactive
CC(=O)NCCC(=O)Nc1nc(-c2ccc3c(c2)OCCO3)cs1	inactive
Cc1cc(C)nc(SCC(=O)c2ccc(Cl)cc2)n1	inactive
Oc1ccc(-c2[nH]ncc2-c2nc3ccccc3s2)c(O)c1	5.08 (active)
O=C(/C=C/Sc1ncn[nH]1)c1ccc(Cl)cc1	12 (active)
O=C(Nc1cccnc1)c1ccc(Cl)c([N+](=O)[O-])c1	inactive
COc1cc(/C=C2\SC(=O)NC2=O)ccc1OCc1ccc(Cl)nc1	inactive

Structure (SMILES)	B-score
COc1ccc(C(C[N+](=O)[O-])n2nc(C)cc2C)cc1 (centres undefined)	5.35 (active)
O=[N+]([O-])c1cc(Cl)cc(/C=N/NC(=S)Nc2cc(S(=O)(=O)N3CCOCC3)ccc2Cl)c1O	6.74 (active)
c1ccc(CN=C2Nc3ccccc3CS2)nc1	inactive
NC(=O)C1CCN(CC(O)CSc2ccc(F)cc2)CC1 (centres undefined)	inactive
C=CCSc1nc(N)cc(=O)[nH]1	inactive
O=[N+]([O-])/C=C/c1ccc2c(ccn2Cc2ccccc2)c1	44.8 (active)
COc1cc(/C=C2/C(=O)ON=C2C)ccc1OCc1cccc(F)c1	inactive
C=CCNC(=O)CCCC(=O)NCC=C	inactive
O=C(CNC(=O)[C@@H]1Cc2ccccc2CN1)NC1CCCCC1	inactive
O=C(Oc1c(-c2ccco2)oc2ccccc2c1=O)c1cccnc1	inactive
Clc1ccc(Nc2ncnc3c2nnn3Cc2ccccc2)cc1	inactive
Clc1ccc(CN2CCN(/N=C/c3cccnc3)CC2)cc1	inactive
CCCCCCCNC(=O)C1(CC2CC(c3cccc(Br)c3)=NO2)CCN(C(=O)c2cc(OCC)c(OCC)c(OCC)c2)CC1 (centres undefined)	inactive
Cc1ccc2nc(-c3ccc(NC(=O)CN(C)S(=O)(=O)c4ccccc4)cc3)sc2c1	inactive
CCn1c(O)c2ccc(C(=O)N=NC(=O)c3cccnc3)cc2c1O	inactive
COC(=O)Cn1cc(/C=C/[N+](=O)[O-])c2ccccc21	14.7 (active)
O=S(=O)(Cc1cc(Sc2ccccc2)nc(-c2ccccc2)n1)c1ccccc1	inactive
C#CCOc1ccccc1/C=C1/C(=O)ON=C1C	inactive
COc1ccc(N2CCN(C(c3cc4ccc(C)cc4[nH]c3=O)c3nnnn3C3CCCC3)CC2)cc1 (centres undefined)	inactive
Cc1ccsc1/C=N/n1c(=S)[nH]nc(C)c1=O	5.78 (active)
COc1ccc(CC(NC(C)=O)C(=O)NC2CCN(C(=O)Nc3ccc(C#N)cc3)CC2)cc1OC (centres undefined)	inactive
COC(=O)NNC(=O)C1CCC(C)CC1 (centres undefined)	inactive
COc1ccc(-c2csc(Nc3ccc(O)cc3)n2)cc1	8.75 (active)
O=C(Nc1ccccc1)OCc1cn(-c2ccc(Cl)cc2)nn1	inactive
COc1cc(/C=N/O)cc(Br)c1OCc1cccc(Cl)c1	inactive
Cc1nc(Nc2ccc(S(=O)(=O)N3CCCC3)cc2)c2nnn(Cc3ccccc3)c2n1	inactive

Structure (SMILES)	B-score
COc1ccc2oc(C(=O)OCC(=O)N(CC(C)C)c3c(N)n(Cc4ccccc4)c(=O)[nH]c3=O)c(C)c2c1	inactive
Oc1ccccc1/C=N/n1c(-c2cccs2)n[nH]c1=S	inactive
O=C(NC(=S)Nc1ccc(S(=O)(=O)N2CCOCC2)cc1)c1ccccc1[N+](=O)[O-]	inactive
CCOc1ccc(NC(=S)NC(=O)/C=C/c2ccc(OC)cc2)c([N+](=O)[O-])c1	inactive
CC(=O)C1C(c2cccc(Oc3ccccc3)c2)NC(=O)NC1(O)C(F)(F)F (centres undefined)	inactive
CC1(C)Cc2c(C#N)c(SCc3nc4ccccc4[nH]3)nc(N3CCOCC3)c2CO1	inactive
CCOc1ccc(/C=N/NC(=O)CSc2ccccn2)cc1O	4.74 (active)
Oc1c(Cl)cc(Cl)cc1/C=N/c1ncn[nH]1	inactive
CC(C)c1nc(SCC(=O)Nc2cccc(C(=O)O)c2)c2c3c(sc2n1)CCCC3	5.64 (active)
COc1ccc(NC(=O)/C(Cl)=C(/Cl)S(=O)Cc2ccc(C)cc2)cn1 (centres undefined)	5.83 (active)
O=C(O)C(c1ccccc1)N1C(=O)/C(=C\c2ccc(-c3cccc(Cl)c3)o2)SC1=S (centres undefined)	10.3 (active)
CCc1nnc(NS(=O)(=O)c2ccc(NC(=S)NC(=O)/C=C/c3cccs3)cc2)s1	inactive
NC(=O)NC(=O)CSc1nc2cc([N+](=O)[O-])ccc2n1-c1cccc(C(F)(F)F)c1	inactive
Cc1cc(=O)oc2cc(OC(C)C(=O)Nc3ccc(N4CCOCC4)cc3)ccc12 (centres undefined)	inactive
CCOC(=O)c1c(NC(C)=O)sc2c(O)c(Br)ccc12	inactive
O=C(CN1CCC(O)(c2ccccc2)CC1)Nc1ccc2c(c1)OCCO2	inactive
O=C1C(=O)N(c2ccccc2)c2ccccc21	inactive
CCc1ccc(N(C(=O)c2csnn2)C(C(=O)NC2CCCCC2)c2ccncc2)cc1 (centres undefined)	inactive
O=C(Nc1ccc(Cl)cc1)OCc1cc(-c2ccccc2)on1	6.27 (active)
COC(=O)c1cn(CC(=O)NCc2cccs2)c2ccccc12	inactive
CCCN(CCC)S(=O)(=O)c1ccc(C(=O)N2CC3CCC(CC3)C2)cc1	inactive
COc1ccc(-c2csc(NC(=O)COC(=O)c3ccc(Br)o3)n2)cc1	inactive
Nc1nc(Nc2ccccc2F)nc(NC2CCCCC2)c1[N+](=O)[O-]	inactive
CN(c1ccccc1)S(=O)(=O)c1cc(C(=O)Nc2nc3ccccc3[nH]2)ccc1Cl	inactive
Cc1cccc(C(=O)NC(=S)N(C)C2CCCCC2)c1	inactive
CC(C)OCCCNC(=O)CN1C(=O)/C(=C/c2ccccc2F)Oc2ccccc21	inactive

Structure (SMILES)	B-score
CC1=NN(c2ccc(Cl)c(C(=O)O)c2)C(=O)/C1=C/c1ccc(-c2ccccc2[N+](=O)[O-])o1	inactive
COc1cc(/C=C2/C(=O)NN(c3ccc(F)cc3)C2=O)cc([N+](=O)[O-])c1O	inactive
CCc1ccc2oc(-c3ccc(N)cc3)nc2c1	10.6 (active)
Cc1cc(C)nc(S/C=C/C(=O)c2ccccc2)n1	10.7 (active)
CCOC1CS(=O)(=O)CC1OCC (centres undefined)	inactive
C=CC(COCc1ccccc1)N(Cc1ccccc1)S(=O)(=O)c1ccccc1Br (centres undefined)	inactive
O=C(Nc1ccccc1Cl)c1ccccc1S(=O)(=O)c1ccccc1[N+](=O)[O-]	inactive
O=C(Nc1ccc(F)cc1)N1CCCC(c2nc3c(nnn3Cc3ccccc3Cl)c(=O)[nH]2)C1 (centres undefined)	inactive
NS(=O)(=O)c1ccc(CCNC(=O)c2ccc([N+](=O)[O-])cc2[N+](=O)[O-])cc1	inactive
CC(=O)Nc1ccc(S(=O)(=O)Nc2nc(-c3ccc(C(C)(C)C)cc3)cs2)cc1	5.98 (active)
CCCCN(C(=O)/C=C/c1ccco1)c1c(N)n(CC(C)C)c(=O)[nH]c1=O	inactive
Nc1nc(NCC2CCCO2)nc(Nc2ccccc2F)c1[N+](=O)[O-] (centres undefined)	inactive
CS(=O)(=O)c1ccc(C(=O)OCC(=O)NNC(=O)COc2ccc(Cl)cc2)cc1	inactive
COc1cc2c(cc1OC)C(Nc1ccc(S(N)(=O)=O)cc1)=NC(C)(C)C2	inactive
CC(CO)N1CCS(=O)(=O)CC1 (centres undefined)	inactive
C/C(=N\NC(=O)CSc1nc2ccccc2c(=O)n1-c1ccccc1C)c1cccs1	inactive
O=C1CCCN1CCCNC(=S)Nc1ccc(F)c(Cl)c1	inactive
Nc1c(-c2ccc(F)cc2)cnn1C1CCS(=O)(=O)C1 (centres undefined)	inactive
O=C(NCc1cccs1)c1ccc(CS(=O)Cc2ccccc2Cl)o1 (centres undefined)	inactive
Cc1ccc(/C=C2\CCn3c2nc2cc(C(=O)O)ccc2c3=O)c(C)c1	6.23 (active)
Cc1ccc(C(=O)/C=C/c2c(C)nn(-c3ccccc3)c2Cl)cc1	inactive
O=C(N/N=C/c1cc(Cl)cc([N+](=O)[O-])c1O)C(O)(c1ccccc1)c1ccccc1	inactive
O=C(/C=C/c1ccc(N2CCOCC2)cc1)c1ccccc1	inactive
Cc1ccc(Sc2cc(N3CCOCC3)nc(-c3ccccc3)n2)cc1	8.43 (active)
CC(C)CN(C(=O)CN1CCN(S(=O)(=O)c2ccccc2)CC1)c1c(N)n(CC(C)C)c(=O)[nH]c1=O	inactive
O=C(O)C1C2C=CC(C2)C1C(=O)NCc1ccccc1 (centres undefined)	inactive
